# Hit rate of the full screen: of about 48,000 compounds, about 13,000 (27%) showed an effect of 50% or more. Some of the results follow.
# Test system: Wolbachia pipientis
# Assay: Anti-Wolbachia Cell-Based Screen
# Assay type: functional
# Parameters: scale not given: in the data most compounds retested in dose-response had high values
# Conditions: 5 µM
row,SMILES,Percent Effect
1,CSc1nc2cc(C)n(CC(=O)NC(C)C)c2c(=O)n1CC(C)C,0.5328%
2,O=C(c1cc2c(s1)CCN2C(=O)C1CC1)N1CCCC1,-2.581%
3,N#Cc1cccc(CN2CCC3(CC(C(=O)NCC4CC4)=NO3)C2)c1 (stereo unspecified),-1.937%
4,O=C1CC(NS(=O)(=O)NCc2ccccc2)CN1c1ccccc1Cl (stereo unspecified),6.599%
5,Cc1cccc(C2(NC(=O)CCN3C(=O)CCC3=O)CCCC2)c1,-3.276%
6,Fc1cccc(-c2nnn3c2COC(CNc2ncccn2)C3)c1 (stereo unspecified),-1.841%
7,Cc1cc2nc(CO[C@H]3CN(C4CCC4)C[C@H]3F)[nH]c2cc1C,-5.771%
8,COc1ccccc1[C@@H]1CN(Cc2cc(C(C)(C)C)[nH]n2)C[C@H]1C(=O)O,-3.476%
9,O=C(O)C1(Cc2cc(-c3cccc(F)c3)no2)CCOCC1,-9.48%
10,CN1CC[C@]2(CN(C(=O)c3ccc[nH]3)C[C@H]2c2ccccc2)C1=O,-8.445%
11,CNC(=O)c1cccc(CN2CCC(N(C)Cc3noc(C)n3)C2)c1 (stereo unspecified),9.379%
12,COc1ncccc1NC(=O)NC1CCCN(c2ncccn2)C1 (stereo unspecified),123%
13,CN1CCOC(C(=O)N2CCOC3(CCCC3)C2)C1 (stereo unspecified),0.3314%
14,Cc1nnn2c1COCC(CNC(=O)c1cnoc1C)C2 (stereo unspecified),-0.1551%
15,CN1CCc2ccc(NCc3cscn3)cc2C1=O,26.59%
16,Cc1cc(C(=O)N2CCN(c3nc4c(C(C)C)cccc4s3)CC2)on1,114.6%
17,CCc1c(C)nn(CCNC(=O)Cc2csc(C)n2)c1C,-26.69%
18,Fc1cnc(N2CCC3(COCc4cnc(NCC5CC5)nc43)C2)nc1 (stereo unspecified),3.153%
19,Nc1cc(C(=O)N2CCOC(Cc3cccc(C(F)(F)F)c3)C2)ccn1 (stereo unspecified),-0.1683%
20,OC[C@@H](O)CN(CCC(F)(F)F)c1ncc(Br)cn1,8.436%
21,COC(=O)c1ccc(OC)c(OC23CCCN(CC2)C3)c1 (stereo unspecified),94.41%
22,COCCOCC(=O)N1C[C@H]2CC[C@@H]1CN(C1Cc3ccccc3C1)C2,11.56%
23,O=C1O[C@@H]2CN(c3ccccn3)C[C@@H]2N1CCCc1ccc(F)cc1,2.286%

row,SMILES,Percent Effect
1,Cc1occc1C(=O)N1CCOCC2(CCN(Cc3nccs3)C2)C1.O=C(O)C(F)(F)F (stereo unspecified),-1.117%
2,COCC(=O)N1CCCC1c1cccc(C)c1C (stereo unspecified),4.955%
3,NCc1cccc(-c2cccnc2C(=O)NCCCN2CCOCC2)c1,156.6%
4,CC(C)(C)C(=O)NS(=O)(=O)c1ccc(C#N)cc1C(F)(F)F,-4.514%
5,NC(=O)NCCC(=O)N1CCC(c2cc(Cc3ccccc3)n[nH]2)CC1,-24.35%
6,COc1ccc(-c2noc([C@@H]3C[C@H](NC(=O)NC(C)C)CN3C)n2)cc1,2.003%
7,Cc1ccc(OCCCNC(=O)C(C)Sc2nncn2C)cc1 (stereo unspecified),-12.11%
8,CC(C)c1nnc(CN2CCC3(CC2)Nc2ccccc2NC3=O)o1,8.635%
9,CCOc1cc(CN2CCCC2)ccc1Oc1cccc(C#N)n1,-4.025%
10,CC(=O)c1ccc(S(=O)(=O)N2CCC(c3n[nH]c(C)n3)CC2)cc1,9.052%
11,O=C(Cn1cc(-c2ccccc2)ncc1=O)Nc1nnc[nH]1,-2.785%
12,N#Cc1ccc(-c2nnc(CSCCN3CCOCC3)o2)cc1,-12.22%
13,O=C(NCC(O)c1cccs1)c1cccc(Cl)c1 (stereo unspecified),-18.24%
14,Cc1nn(C)c(C)c1NC(=O)CNC(c1ccc(F)cc1)C1CCC1 (stereo unspecified),19.96%
15,Cn1nc(COc2cccnc2)c2c1CCN(CC1CC1)C2.O=C(O)C(F)(F)F.O=C(O)C(F)(F)F,110.2281%
16,CC(NC(=O)NC1CCN(CC2CCCC2)CC1)c1nccs1 (stereo unspecified),-2.566%
17,Cc1ccc(C(=O)CCC(=O)N2CCC(c3nncn3C)CC2)cc1,-0.3599%
18,CCN(C)CC(C)Cn1cnc(-c2ccccc2)c1C (stereo unspecified),25.31%
19,O=C(CN1CCc2cncnc2C1)NC(C1CC1)C1CC1,0.03163%
20,CCNC(=O)C1CCN(c2nc(-c3ccco3)nc3c2CCNCC3)C1 (stereo unspecified),5.847%
21,CCC1=N[C@@]2(CC[C@@H]3CN(S(C)(=O)=O)C[C@@H]32)C(=O)N1CC(C)C,-16.48%
22,CNCCNc1ccc(-c2nc(-c3cccc(OC)c3OC)no2)cn1,-9.505%
23,Cc1nc(C2CCN(S(=O)(=O)c3ccc4c(c3)CCO4)CC2)n[nH]1,0.09354%

row,SMILES,Percent Effect
1,COCc1nc(CNC2CCN(C(C)C)CC2)no1,-1.626%
2,Cc1nn(CC(C)C)c(N(C)C)c1CNCc1ccnn1C,113.6%
3,Cc1cc(F)ccc1CN1CCCC2(C1)OCCO2,-1.552%
4,Cc1cc(Oc2ccccc2)nc(C2CCN(CCO)CC2)n1,153.9%
5,Cc1ccc(Oc2ncccc2CNC2CCSCC2)cn1,-8.046%
6,CCOC(=O)c1n[nH]cc1CN1CCOC(Cc2ccccc2)C1 (stereo unspecified),4.032%
7,Cc1ccc(CNCC2CCCN2c2cccnn2)s1 (stereo unspecified),110.2%
8,CC(C)Cc1cc(C(=O)NCC2CCCN(Cc3ccco3)C2)on1 (stereo unspecified),50.17%
9,Cc1nnc(N(CCC#N)CCC#N)s1,120.1%
10,Cc1nccc(C(=O)N2CCCN(Cc3cnn(C(C)C)c3)CC2)n1,5.245%
11,COc1cccc(N2CC3(CCN(c4ccncn4)C3)CC2=O)c1 (stereo unspecified),-12.13%
12,CN1CCN(C2CCN(Cc3noc(-c4ccccc4)n3)CC2)C1=O,-0.9175%
13,Cc1cc(CCC(=O)N2CCOCC2)ccc1Br,7.033%
14,CC(C)(C)OC(=O)N1CCN(C(=O)c2cnn3c2OCCC3)CC1,119.8%
15,CNc1cncc(C2CCCN2C(=O)Cn2ccnc2C)n1 (stereo unspecified),100.6%
16,COCCN1CCN(CC2(O)CCCCC2)CC1,-7.115%
17,O=C(CCn1ccc2ccccc21)N1CCC(Nc2cccnn2)CC1,-13.71%
18,COCC(=O)NCCC(=O)N1CCN(S(=O)(=O)c2cccc(Br)c2)CC1,2.832%
19,OCc1csc(N2CCCC(COc3cccc(F)c3)C2)n1 (stereo unspecified),96.77%
20,COc1ccc2c(c1)nc1n2[C@@H](CNCc2ccccc2)COC1,-7.543%
21,COc1ccc(-c2cn[nH]c2)cc1CNC1CCCC1,-15.21%
22,COC(=O)CC(c1ccc(OC)c(OC)c1)c1oc(C)cc(=O)c1O (stereo unspecified),10.24%
23,O=C(c1cc[nH]n1)N1CCC(c2nccn2Cc2ccncc2)CC1,-13.9%

row,SMILES,Percent Effect
1,Cn1ccnc1CN1CCC2(COCCN(S(=O)(=O)C3CC3)C2)C1 (stereo unspecified),106.3%
2,CCn1ncnc1CN1CCC(CNC(=O)c2cccc(C)c2)C1 (stereo unspecified),94.27%
3,O=C(NCCc1cc2nc(-c3ccncc3)ccn2n1)C1CCOCC1,126.4%
4,Fc1ccc2c(c1)nc1n2[C@@H](CNCc2nccs2)COC1,-7.093%
5,Cn1ccc2c(C(=O)NCCCN3CCCC3)cccc21,7.133%
6,CNC(=O)c1c(C)cccc1NCC(=O)Nc1cc(C)nn1C,-2.295%
7,Cc1ccc(C2CCCN(S(=O)(=O)N3CCOCC3)C2)nc1 (stereo unspecified),122.5%
8,Cc1cnccc1CN(C)C(=O)c1ccc(Cn2cnnn2)cc1,-17.07%
9,CC(NC(N)=O)C(=O)N1CCCN(Cc2nccn2C(C)C)CC1 (stereo unspecified),-6.463%
10,CC(C)N1CCC(c2cc(C(F)(F)F)n3ccnc3n2)CC1,75.91%
11,CNC(=O)COc1ccc(CNc2cncc(-n3cccn3)n2)cc1,94.6%
12,COCc1nn(C(C)C)c2c1CCN(Cc1cccs1)C2.O=C(O)C(F)(F)F,0.7419%
13,COC[C@@]12CC[C@@H](N3CCOCC3)C[C@H]1CCN(c1nc(CO)cs1)C2,-10.66%
14,CN(CCCc1ccccc1)C(=O)CCc1nc(-c2nnc[nH]2)no1,-15.35%
15,CC(C)(C)NS(=O)(=O)c1ccc(NC(=O)C2CC2)cc1,-16.45%
16,O=C(O)C(F)(F)F.O=C(c1ccc(F)cc1)N1C[C@@H]2COC[C@]2(COc2cccnc2)C1,125.5%
17,Cc1ccc(CN(Cc2nc3c(cnn3C)c(=O)[nH]2)C2CC2)o1,96.47%
18,C[S+]([O-])CCNCc1ccc(OCc2cscn2)cc1 (stereo unspecified),1.801%
19,O=C(C[S+]([O-])Cc1ccc(F)cc1Cl)NC1CCCC1 (stereo unspecified),9.339%
20,O=C(NCCN1CCOCC1)c1cc(COc2ccccc2F)[nH]n1,-10.47%
21,CC(c1ccco1)N(C(=O)c1cccc(C#N)c1)C1CC1 (stereo unspecified),-7.767%
22,O=C1NCC2(CCCN(CCc3ccccc3)C2)Oc2ccccc21 (stereo unspecified),-15.46%
23,CCC(=O)N1CCN(C)C(=O)C(Cc2ccccc2-c2cccs2)C1 (stereo unspecified),157.1%

row,SMILES,Percent Effect
1,O=C(NCc1cc(=O)n2c(n1)CN(CC1CC1)CCC2)c1ccsc1.O=C(O)C(F)(F)F,88.56%
2,Cc1ccc(CCC(=O)N2CCOCC2)cc1Cl,-2.511%
3,N#Cc1ccccc1CN1CCCCC1Cn1cncn1 (stereo unspecified),7.073%
4,CCC(C)C(=O)NCc1cccc(N2CCCCC2=O)c1 (stereo unspecified),-5.78%
5,NCC1Cc2cc(-c3nccc(N4CCC(O)CC4)n3)cc(Cl)c2O1 (stereo unspecified),-10.94%
6,O=C(CNC1CCc2ncnn2C1)N(Cc1cccs1)C1CC1 (stereo unspecified),0.7257%
7,CCn1cnnc1CNC(=O)N1CCC(OCc2ccccc2)CC1,128.6%
8,CCc1cc(O)n2nc(C3CCN(C(=O)c4cccnc4)CC3)cc2n1,97.39%
9,CS(=O)(=O)N1CCOCC2(CN(Cc3nccs3)CCO2)C1.O=C(O)C(F)(F)F (stereo unspecified),6.136%
10,CCn1c(CN(C)C)nnc1C1CCN(Cc2ccc(Cl)c(F)c2)CC1,-16.98%
11,Fc1ccc2[nH]c(C3CCCN3CCc3ccccn3)nc2c1 (stereo unspecified),17.03%
12,CC(=O)Nc1ccc(OCc2noc(C(=O)N3CCCCC3)n2)cc1,122.5%
13,O=C(c1n[nH]c2ccccc12)N1CCCC1c1noc(C2CC2)n1 (stereo unspecified),-5.823%
14,CCC(=O)N1CCN(C(=O)Nc2cccc(N3CCOCC3)c2)CC1,-13.34%
15,CC(NC(=O)NC1CCN(Cc2ccccn2)CC1)c1ccco1 (stereo unspecified),5.238%
16,CCc1[nH]ncc1C(=O)N1CCCC(n2cccn2)C1 (stereo unspecified),-0.4405%
17,O=C(CSc1ccncc1)N1CCC2(CC1)c1ccccc1CC2O (stereo unspecified),-6.227%
18,COCCn1cnnc1Cn1ccnc1-c1ccsc1,-0.8108%
19,O=C(Cn1ccnc1)N1C[C@@H]2CC[C@H](Oc3ccccc3F)[C@@H]2C1,91.22%

# Source: ChEMBL document CHEMBL3988442, “University of Dundee, Small-Polar-MMV Screening Library” (2021)
